Source: PubChem BioAssay AID720519 (National Center for Advancing Translational Sciences (NCATS), 2013)
Records with an inconclusive call do not appear. A call without a number means that no potency is given here. The source made the active and inactive calls. Calls follow the shape of the dose curve; as a rule, active = well fitted activation curve with a large enough effect; inconclusive = small, poorly fitted or top-dose-only effect; inactive = flat fitted curve, though single readings scatter.

Test: qHTS for Inhibitors of Cell Surface uPA Generation: Confirmatory Assay for Cherry-picked Compounds
Settings: cell surface uPA activity generation, qHTS confirmation; series mostly up to 115 µM
How it was run: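 RAW 264.7 cells at 4000/well, incubated overnight, then treated with compounds. After 24 h at 37 C, viability was read by ATPlite luminescence. An increase in signal indicates blocked uPA-dependent LF entry.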
Potency is read from the fitted curve at half-maximal effect.

Row | Structure (SMILES) | Potency
1 | CN(CC(=O)NCCCn1ccnc1)S(=O)(=O)c1ccc(Cl)cc1 | inactive
2 | COCc1cc(C)nc2sc(C(=O)Nc3nccs3)c(N)c12 | inactive
3 | COc1cc(/C=N/NC(=O)Cc2csc(C)n2)ccc1OCC(C)C | inactive
4 | O=C(/C=C/c1cccc(Oc2ccccc2)c1)N1CCOCC1 | inactive
5 | COc1ccc(S(=O)(=O)c2c(O)c3ccc(C(=O)Nc4ccccc4)cc3[nH]c2=O)cc1 | inactive
6 | CCCCN(CC)CCNC(=O)c1cc2cc3ccc(Cl)cc3nc2o1 | inactive
7 | Cc1nnc2ccc(-c3ccc(NS(=O)(=O)c4ccc(Cl)s4)cc3)nn12 | inactive
8 | COc1ccccc1CNC(=O)CCn1c(=O)oc2ccccc21 | inactive
9 | Cc1ccc(S(=O)(=O)N2CCC(C)CC2)cc1 | inactive
10 | O=C(NCC1CCCO1)c1ccc(NC(=O)c2ccc([N+](=O)[O-])cc2)cc1 (stereo not drawn) | inactive
11 | CN(C)C(=S)Nc1ccc(S(=O)(=O)N2CCCCC2)cc1 | inactive
12 | O=C(OCC(=O)N1CCOCC1)c1c(Cl)ccc(Cl)c1Cl | inactive
13 | S=C(Nc1ccccc1Cl)N1CCCC(c2ccccc2)=N1 | 13.1 µM (active)
14 | CN(CCO)c1ccc(C(C(=O)c2ccccc2)c2ccc(N(C)CCO)cc2)cc1 | inactive
15 | CC/C(=N\Nc1ccccc1[N+](=O)[O-])c1ccc(O)cc1 | inactive
16 | c1csc(CN2CCOCC2)c1 | inactive
17 | CCOc1ccc(-n2cnc3scc(-c4ccc(OC)c(OC)c4)c3c2=O)cc1 | inactive
18 | O=C(C1CCCCN1S(=O)(=O)c1ccc(F)cc1)N1CCN(c2ccccc2F)CC1 (stereo not drawn) | inactive
19 | COc1ccc(C2=Nc3ccccc3C2(O)CCN2C(=O)c3ccccc3C2=O)cc1 (stereo not drawn) | inactive

Row | Structure (SMILES) | Potency
20 | COc1ccc(C(=O)CC2(C(=O)O)CCCCC2)cc1 | inactive
21 | Cc1noc(C)c1COc1ccc(C(=O)N2CCN(S(=O)(=O)c3ccc(Cl)cc3)CC2)cc1 | inactive
22 | Cc1[nH]c2ccccc2c1C(=O)COC(=O)c1cccc(S(=O)(=O)N2CCCCC2)c1 | inactive
23 | CS(=O)(=O)c1ccc(Cl)c(NC(=O)COC(=O)CNC(=O)c2cccs2)c1 | inactive
24 | CC(NC(=O)C1CCC(C(=O)NC(C)c2ccccc2)CC1)c1ccccc1 (stereo not drawn) | inactive
25 | CC(=O)[C@@]1(O)[C@H](C)CC2C3CC=C4CC(OP(=O)(O)O)CC[C@]4(C)C3CC[C@@]21C (stereo partly drawn) | inactive
26 | NC(=O)c1cc2c3ccccc3ccn2c1-c1ccccc1 | inactive
27 | Cc1ccn(CCC(=O)N2CCc3ccccc32)n1 | inactive
28 | C[C@@H]1O[C@@H](O[C@@H]2C(=O)c3c(O)cc(O)cc3O[C@H]2c2ccc(O)c(O)c2)[C@H](O)[C@H](O)[C@H]1O | inactive
29 | Cc1ccc(NC(=S)N2CCN(Cc3ccc4c(c3)OCO4)CC2)c(C)c1 | inactive
30 | COc1ccc(-c2sc3ccccc3c2C#CCO)cc1 | inactive
31 | COc1ccccc1N1CCN(C(=O)CCC(=O)N2CCN(c3ccc(F)cc3)CC2)CC1 | inactive
32 | O=C(Nc1ccc(S(=O)(=O)N2CCOCC2)cc1)c1cc(-c2ccccc2O)n[nH]1 | inactive
33 | COC(=O)c1ccc(N2CCN(c3ccccc3)CC2)c(NC(=O)C2CC2)c1 | inactive
34 | C[n+]1c2cc(N)ccc2cc2ccc(N)cc21 | inactive
35 | COc1cc(C2NC(=O)NC(C)=C2C(=O)OCC2CCCCC2)ccc1O (stereo not drawn) | inactive
36 | Cc1ccc(-c2nc(CS(=O)(=O)CC(=O)NCc3cccc(F)c3)c(C)o2)cc1 | inactive
37 | Cc1ccc(NC(=O)CS(=O)Cc2nc(-c3ccc(C)cc3)oc2C)cc1 (stereo not drawn) | inactive
38 | CCc1c(C)sc(NC(=S)N2CC(C)OC(C)C2)c1C(=O)OC (stereo not drawn) | inactive
